The campaign covered roughly 360,000 compounds. About 7,500 (2.1%) were called active. Roughly 20% stayed inconclusive and do not appear here. The call rests on the fitted dose curve; in most records, active means well fitted inhibition curve with a large enough effect; inconclusive means small, poorly fitted or top-dose-only effect, or effect the other way; inactive means flat fitted curve, though single readings scatter. Shown is part of a subset that was picked to be rich in actives. Where a call stands in place of a potency, no number is given.
experiment: Nrf2 qHTS screen for inhibitors; settings: A549 ARE-Fluc reporter, luciferase luminescence, 18-24 h; series mostly up to 46 µM; further: nearly all actives have a fitted effect of over 60% in size
Summary of the method: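 A549 ARE_Fluc cells, 5000/well, 5% FBS OPTI-MEM; compounds in dose-response, 18-24 h at 37 °C/5% CO2; CellTiter-Fluor viability read (Ex 405/Em 525), then BugLite luciferase luminescence = Nrf2 activity.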
Potency means the concentration at half of the fitted maximal effect.

Row | Structure (SMILES) | Potency
1 | COc1ccc(CC(=O)NC(C)CCc2ccccc2)cc1 (centres undefined) | inactive
2 | Cc1nn(-c2ccc(N3CCCCC3)nn2)c(C)c1CCC(=O)NCc1ccc(F)cc1 | inactive
3 | CNC(=O)N1c2ccccc2C=Cc2ccccc21 | inactive
4 | COc1ccc(-c2ccc3c(c2)[C@@H]2C[C@H](N(C)S(=O)(=O)c4ccccc4)[C@H]([C@H](C)O)C(=O)N2CC3)cc1 | inactive
5 | CCOc1ccc(NC(=O)c2c(NC(=O)Cc3ccccc3)sc3c2CCCCC3)cc1 | inactive
6 | CCOc1ccc(NC(=O)COC(=O)C2CCC(=O)N2)c([N+](=O)[O-])c1 (centres undefined) | inactive
7 | Cc1cc([N+](=O)[O-])c(=O)[nH]c1C | inactive
8 | COc1ccccc1Nc1nc(N)nc(N)c1S(=O)(=O)c1ccccc1 | inactive
9 | COc1ccc(N2C(=O)CS(=O)(=O)C23C(=O)N(Cc2ccc(C)cc2)c2ccccc23)cc1Cl (centres undefined) | inactive
10 | O=[N+]([O-])c1ccc(COc2ccccc2CN2CCOCC2)cc1 | inactive
11 | NS(=O)(=O)c1ccc(CCNc2nc(C(F)(F)F)nc3ccccc23)cc1 | 23.1 µM (active)
12 | O=C(CN1CCN(c2ccc(Cl)cc2)CC1)N1CCCC1 | inactive
13 | COc1ccccc1-c1oc2ccccc2c1C#CCCCCO | inactive
14 | O=[S+]([O-])(c1ccc2c(c1)OCCO2)N1CCN([S+](=O)([O-])c2c(Cl)cc(Cl)cc2Br)CC1 | inactive
15 | COc1cccc(CNC(=O)c2ccc3c(c2)N(Cc2ccc(C(F)(F)F)cc2)C(=O)c2ccccc2S3)c1OC | inactive
16 | COc1ccc(Cl)cc1NC(=O)COC(=O)c1ccc(Br)o1 | inactive
17 | COC(=O)c1cc2nc(-c3ccccc3)cc(C(F)(F)F)n2n1 | inactive
18 | Cn1c2ccccc2c2c(C(=O)N3CCN(c4ccc(F)cc4)CC3)cn(C3CCCC3)c(=O)c21 | 25.9 µM (active)
19 | CCc1cc2c(NC(Cc3ccccc3)C(=O)O)ncnc2s1 (centres undefined) | inactive
20 | COc1ccc2c(c1)c(N1CCCC1=O)c(C(=O)Nc1ccccc1C(F)(F)F)n2C | inactive
21 | O=C(Nc1cccc(S(=O)(=O)N2CCOCC2)c1)C12CC3CC(CC(C3)C1)C2 | inactive
22 | Cc1noc(C)c1NC(=O)Nc1ccc2c(c1)C(=O)N([C@H](C)CO)C[C@H](C)[C@@H](CN(C)C(=O)Nc1ccc(C(F)(F)F)cc1)O2 | inactive

Row | Structure (SMILES) | Potency
23 | COc1ccc(CNC(=O)c2ccc(NC(=O)N3CC4CCCN4c4ccccc43)cc2)cc1 (centres undefined) | inactive
24 | CC[C@]1(C(=O)OC)[C@H]2C(=O)N(Cc3ccccc3)C(=O)[C@H]2[C@H]2CN=C(SCc3ccc(Cl)cc3)N21 | inactive
25 | Cc1cccc(C=CC(=O)c2ccc(Cl)cc2)c1 | inactive
26 | COc1ccccc1C(=O)Nc1ccc(OCc2nnc3c4ccccc4c(C)nn23)cc1 | 9.2 µM (active)
27 | CCN(CC)S(=O)(=O)c1ccc(NC(=O)c2cnc(C)cn2)cc1 | inactive
28 | CC(C)S(=O)(=O)c1csc(NC(=O)Nc2ccc(Cl)cc2)c1Cl | 20.6 µM (active)
29 | O=C(CCn1c(=O)[nH]c2ccccc2c1=O)NCCCN1CCN(c2cccc(Cl)c2)CC1 | inactive
30 | O=C(NCc1ccc(F)cc1)c1ccc(Cn2c(SCc3ccc(F)cc3)nc3cccnc32)cc1 | inactive
31 | CC(C)(CNC(=O)Cc1ccc(Cl)cc1Cl)N1CCOCC1 | inactive
32 | O=C(Cc1ccccc1)Nc1cccc(NC(=O)c2ccccc2)c1 | 25.9 µM (active)
33 | COc1cccc(CNc2nc(C(F)(F)F)nc3ccccc23)c1 | 23.1 µM (active)
34 | CC(C)(c1ccccc1)c1ccc(OCCN)cc1 | inactive
35 | COc1cccc(NC(=O)c2ccc(S(=O)(=O)N(C)C)cc2)c1 | inactive
36 | O=C1N[C@H](Cc2c[nH]c3ccccc23)COC(=O)[C@H](Cc2ccc(F)cc2)C/C=C\C[C@H]1CC(=O)N(CCO)Cc1ccccc1 | inactive
37 | NC(=O)C1CCN(C(=O)c2cc(S(=O)(=O)N3CCN(c4ccccc4)CC3)ccc2Cl)CC1 | inactive
38 | Cc1ccc(NC(=O)CCNC(=O)c2ccc([N+](=O)[O-])cc2)cc1S(=O)(=O)N1CCOCC1 | inactive
39 | O=C(Nc1nnc(-c2ccccc2)o1)c1cccc(S(=O)(=O)N2CCOCC2)c1 | 20.6 µM (active)
40 | CN(C)CCCN(C(=O)c1ccc(S(=O)(=O)N2CCCCCC2)cc1)c1nc2ccc(Br)cc2s1 | 25.9 µM (active)
41 | Oc1ccc(-n2nnnc2SCc2c(F)cccc2Cl)cc1 | inactive
42 | Cc1ccc(-c2nc3cccc(C)n3c2Nc2ccc3c(c2)OCCO3)cc1 | inactive
43 | O=[N+]([O-])c1cc(S(=O)(=O)Nc2cccc(Cl)c2)ccc1N=Nc1c(O)[nH]c2ccccc12 | 20.6 µM (active)
44 | C/C=C/c1ccc(OCC(=O)NNC(=O)CN(C)S(=O)(=O)c2ccc(C)cc2)c(OC)c1 | inactive

Row | Structure (SMILES) | Potency
45 | COc1cccc(CC(=NO)c2cccc(OC)c2)c1 | inactive
46 | CC(=O)c1ccc(OCC(O)CN2CCN(S(=O)(=O)c3cccc(Br)c3)CC2)cc1 (centres undefined) | inactive
47 | O=C(/C=C/c1ccccc1)c1ccccc1O | 3.66 µM (active)
48 | CC(=O)N1c2ccc(S(=O)(=O)N3CCCC(C(=O)Nc4cccc(Cl)c4)C3)cc2CC1C (centres undefined) | 6.51 µM (active)
49 | OC(CN=c1sc2ccccc2n1CC(O)COc1ccccc1)COc1ccccc1 (centres undefined) | 23.1 µM (active)
50 | COc1ccc2[nH]c(=S)cc(C)c2c1 | inactive
51 | CN(C)CCCNC(=O)/C=C/c1ccc(OCc2c(F)cccc2Cl)cc1 | 20.6 µM (active)
52 | CCCCOc1ccc(C(=O)Nc2cccc(-c3nc4ccccc4o3)c2C)cc1 | inactive
53 | CN(C)CCCN(C(=O)c1ccc(S(=O)(=O)N2CCCCCC2)cc1)c1nc2cc3c(cc2s1)OCCO3 | inactive
54 | COc1ccc(C(=O)C[n+]2ccc(C)cc2)cc1 | inactive
55 | CCN(CC)S(=O)(=O)c1ccc(Cl)c(NC(=O)c2ccncc2)c1 | inactive
56 | COc1ccc(S(=O)(=O)N2CCOCC2)cc1NC(=O)Cc1c(F)cccc1Cl | inactive
57 | COC(=O)c1ccccc1NC(=O)c1cnn(-c2ccc(F)cc2)c1-n1cccc1 | inactive
58 | Cc1ccc(NC(=O)C2CC(=O)N(c3ccc4c(c3)OCCO4)C2)cc1S(=O)(=O)N1CCCCCC1 (centres undefined) | 5.8 µM (active)
59 | Cc1cccc(NC(=O)c2cccnc2Cl)n1 | inactive
60 | Cc1ccccc1Cn1nc(C)c(NC(=O)c2cc(-c3ccc(F)cc3)on2)c1C | inactive
61 | Cc1ccc(C)c(N2CCN(C(c3ccccc3)c3nnc(-c4ccccc4)o3)CC2)c1 (centres undefined) | inactive
62 | CCCCNC(=O)CN1C(=O)NC(Cc2ccccc2)(Cc2ccccc2)C1=O | inactive
63 | CC(C)(C)OC(=O)N1CCC(C(=O)Nc2cccc(C(=O)NCCc3ccccc3)c2)CC1 | inactive
64 | Cc1cccc(C)c1NC(=S)N1CCCCCC1 | inactive

From PubChem BioAssay AID504444 (National Center for Advancing Translational Sciences (NCATS), 2011)
